This is a sample that favours compounds with a hit; in the whole collection about 19% have one here.
HT1080 IDH1KD tx – toxicity to HT-1080 IDH1 knockdown cells (counter line). HT-1080 IDH1 knockdown viability, ATP luminescence, 48 h. Potency, µM (titrated, usually from 46.1 µM), for inactives: at the highest dose activity, negative = toxicity, actives largely listed as cytotoxic. 360,000 compounds, 2% hits. AID 686971;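 further: potency means the concentration at half of the fitted maximal effect; 0% = DMSO wells and -100% = cell-free medium wells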
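Luminescent ATP read-out (CellTiter-Glo, 10 min at room temperature) after 48 h compound exposure at 37 °C gave viability of IDH1-knockdown HT-1080 cells. Activity was normalised to DMSO and cell-free wells, then fitted as concentration-response curves.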
HT1080-NT tox – kills 2HG-producing HT-1080-NT fibrosarcoma cells; HT-1080-NT fibrosarcoma viability, CellTiter-Glo ATP luminescence, 48 h; Potency, µM (highest dose often 46.1 µM), without a hit: top-dose activity, negative = less viability, hits mostly cytotoxic; 360,000 compounds, 1.6% hits; AID 686970;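 further: NT is the 2HG producing partner of a matched IDH1 knockdown line; potency means the concentration at half of the fitted maximal effect; 0% = DMSO-treated cells and -100% = media-only wells without cells; nearly all actives have a fitted effect of over 55% in size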
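Viability of the 2HG-overproducing fibrosarcoma line after 48 hours of compound exposure at 37 degrees C was determined by luminescence with CellTiter-Glo, and concentration-effect curves were then fitted and categorized.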
DT40 TDP1 CPT – DT40-hTDP1 cell growth loss with CPT | chicken DT40 Tdp1-/-;hTDP1 cells + 20 nM CPT, ATP luminescence, 48 h | AID 686979 | 420,000 compounds, 12% hits | Potency, µM (top dose mostly 46.2 µM), for inactives: at the highest dose activity change, negative = growth inhibition, actives largely listed as inhibitors; further: potency means the concentration at half of the fitted maximal effect; nearly all actives have a fitted effect of over 55% in size
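Chicken DT40 Tdp1-/- cells stably complemented with human TDP1 were seeded at 400 cells/well in medium containing 20 nM camptothecin, exposed to pin-transferred compounds, and grown at 37 °C for at least 48 hr. Viability was read as ATP luminescence.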
TDP1 cell noCPT – qHTS for Inhibitors of human tyrosyl-DNA phosphodiesterase 1 (TDP1): qHTS in cells in absence of CPT; DT40 Tdp1-/- hTDP1 cells, no CPT, ATP luminescence, 48 h; Potency, µM (titrated, usually from 46.2 µM), for inactives: at the top dose activity change, negative = growth inhibition, hits mostly inhibitors; 420,000 compounds, 15% hits; AID 686978, 2013; further: potency means the concentration at half of the fitted maximal effect; nearly all actives have a fitted effect of over 55% in size
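Compound effects on proliferation are scored in DT40 Tdp1-/-;hTDP1 cells in the absence of CPT. ATP levels (CellTiter-Glo luminescence) are recorded after a ≥48 hr, 37 °C incubation.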
IL-1B inflam inh – blocks inflammasome-driven IL-1 beta release | 360,000 compounds, 4.7% hits | THP-1 LPS/ATP IL-1B secretion, AlphaLISA, 16 h; hits give low values | activity change, % at 57.5 µM; in the data active means activity change below about -50%; inconclusive means mostly about -30% to -49%
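THP-1 cells pretreated 1 hr with compounds (up to 57.5 uM final), then stimulated with LPS (250 ng/mL final) plus ATP (1.25 mM final); secreted IL-1B measured by AlphaLISA after 16 hr, decreased signal indicating inhibition.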
ELG1 DNA repair – inhibitors of ELG1-dependent DNA repair in HEK293T cells. 330,000 compounds, 2.3% hits. Potency, µM (titrated, usually from 46.1 µM), without a hit: at the top dose activity change, negative = inhibition, usual class: inhibitors. HEK293T ELG1-luciferase reporter, luminescence, 16 h; DNA damage induced by 5-fluorouridine; further: potency means the concentration at half of the fitted maximal effect; nearly all actives have a fitted effect of over 55% in size
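Cells (2,000 per well) received 5-fluorouridine plus test compound or DMSO and were incubated 16 hr at 37 °C, 5% CO2. Luciferase activity was read by luminescence 30 min after ONE-Glo addition; signal suppression marked inhibition of damage-induced ELG1 function.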
Numbers without * were called inactive; [ ] = another dose, or the depositor's remark. Unless noted, the call rests on the fitted dose curve; in most records, active means well fitted curve in the direction sought with a large enough effect; inconclusive means small, poorly fitted or top-dose-only effect, or another doubt; inactive means no such curve, though single readings can be large; an effect the other way counts as inactive or inconclusive. Unless noted, on the % scale 0 is the no-effect control and ±100 the full control effect.

Results for CCn1cc(C(=O)NCc2ccc(Cl)cc2)c(=O)c2cc(S(=O)(=O)N(C)C)ccc21 ?
HT1080 IDH1KD tx: 0%; HT1080-NT tox: -6%; DT40 TDP1 CPT: inconclusive; TDP1 cell noCPT: 21µM*; IL-1B inflam inh: -69*; ELG1 DNA repair: inconclusive

What do the screens show for `CN1C(=O)C2(OCC(C)([N+](=O)[O-])CO2)c2ccccc21` (stereo unspecified)?
HT1080 IDH1KD tx: 4%; HT1080-NT tox: 2%; DT40 TDP1 CPT: -3%; TDP1 cell noCPT: -11%; IL-1B inflam inh: 45; ELG1 DNA repair: -2%

How did Cc1ccc(NS(=O)(=O)c2ccc(NC(=O)c3ccc(-c4ccccc4)cc3)cc2)c(C)c1 do in these assays?
HT1080 IDH1KD tx: inconclusive; HT1080-NT tox: inconclusive; DT40 TDP1 CPT: 23µM*; TDP1 cell noCPT: 23µM*; IL-1B inflam inh: 20

What do the screens show for `CCc1ccccc1N(C)C(=O)Cc1c(C(=O)O)c(C)cn1C`?
DT40 TDP1 CPT: 0%; TDP1 cell noCPT: -12%

What do the screens show for `Cc1ccc(C)c(Cc2c(C)nc3c(C(=O)N4CCOCC4)cnn3c2C)c1`?
HT1080 IDH1KD tx: -5%; HT1080-NT tox: 9%; DT40 TDP1 CPT: 16µM*; TDP1 cell noCPT: 22µM*; IL-1B inflam inh: 31; ELG1 DNA repair: 18%

How did CCCOc1cccc(C(=O)N(Cc2sccc2C)C2CCS(=O)(=O)C2)c1 (stereo unspecified) do in these assays?
DT40 TDP1 CPT: inconclusive; TDP1 cell noCPT: 13µM*

What do the screens show for `Cc1cc[n+](CC(=O)Nc2cc(C(F)(F)F)ccc2Cl)cc1`?
HT1080 IDH1KD tx: 5%; HT1080-NT tox: 5%; DT40 TDP1 CPT: -16%; TDP1 cell noCPT: -10%; IL-1B inflam inh: -14; ELG1 DNA repair: 0%

How did COc1cccc(S(=O)(=O)N2CCN(c3nc(-c4cccs4)nc4ccccc34)CC2)c1 do in these assays?
HT1080 IDH1KD tx: 0%; HT1080-NT tox: 11%; DT40 TDP1 CPT: 14µM*; TDP1 cell noCPT: 10µM*

How did O=C(c1ccncc1)N1CCN(C(=O)c2cccc3ccccc23)CC1 do in these assays?
HT1080 IDH1KD tx: -1%; HT1080-NT tox: 2%; DT40 TDP1 CPT: -8%; TDP1 cell noCPT: -15%; IL-1B inflam inh: 11; ELG1 DNA repair: -13%

How did COc1ccc(CN(C(=O)c2oc3ccccc3c2C)C2CCS(=O)(=O)C2)cc1 (stereo unspecified) do in these assays?
HT1080 IDH1KD tx: -2%; HT1080-NT tox: -7%; DT40 TDP1 CPT: -1%; TDP1 cell noCPT: inconclusive; IL-1B inflam inh: -12; ELG1 DNA repair: inconclusive

What do the screens show for `Cc1cc(C)cc(OCC(=O)Nc2nc(-c3ccccn3)cs2)c1`?
HT1080 IDH1KD tx: inconclusive; HT1080-NT tox: inconclusive; DT40 TDP1 CPT: inconclusive; TDP1 cell noCPT: inconclusive; IL-1B inflam inh: 94; ELG1 DNA repair: -5%

Results for COc1ccc(Cc2nnc(N/N=C/c3ccc(Br)cc3)[nH]c2=O)cc1OC ?
HT1080 IDH1KD tx: -1%; HT1080-NT tox: inconclusive; DT40 TDP1 CPT: -1%; TDP1 cell noCPT: 2%; IL-1B inflam inh: -1; ELG1 DNA repair: -12%

What do the screens show for `COc1ccc(CCN(C)C2CC(=O)N(c3ccccc3)C2=O)cc1OC` (stereo unspecified)?
HT1080 IDH1KD tx: 5%; HT1080-NT tox: 8%; DT40 TDP1 CPT: 9.2µM*; TDP1 cell noCPT: inconclusive; IL-1B inflam inh: 21; ELG1 DNA repair: inconclusive

Results for C[C@H]1CCCCO[C@@H](CN(C)C(=O)NC2CCCCC2)[C@@H](C)CN([C@@H](C)CO)C(=O)c2cc(NC(=O)Cc3ccccc3)ccc2O1 ?
HT1080 IDH1KD tx: -13%; HT1080-NT tox: -23%; DT40 TDP1 CPT: -9%; TDP1 cell noCPT: 18µM*; IL-1B inflam inh: -22

How did O=C(NNC(=S)NC(=O)c1ccc(F)cc1)c1ccncc1 do in these assays?
HT1080 IDH1KD tx: -26%; HT1080-NT tox: -10%; DT40 TDP1 CPT: 18µM*; TDP1 cell noCPT: 23µM*; IL-1B inflam inh: 0; ELG1 DNA repair: 8%

What do the screens show for `O=[N+]([O-])c1c(C(Cl)Cl)nn(-c2ccccc2)c1N1CCOCC1`?
HT1080 IDH1KD tx: -9%; HT1080-NT tox: -12%; DT40 TDP1 CPT: inconclusive; TDP1 cell noCPT: -27%; IL-1B inflam inh: -81*; ELG1 DNA repair: -16%

Results for CC(N)CCCP(=O)(O)O (stereo unspecified) ?
DT40 TDP1 CPT: -21%; TDP1 cell noCPT: -11%

How did CCc1ccc(CNC(=O)Cc2ccc(NC(=O)N3CCSc4ncccc43)cc2)cc1 do in these assays?
DT40 TDP1 CPT: 26µM*; TDP1 cell noCPT: 23µM*

What do the screens show for `COc1ccc(CCNC(=O)c2cc(=O)[nH]c3ccc(S(=O)(=O)N4CCCCC4C)cc23)cc1OC` (stereo unspecified)?
DT40 TDP1 CPT: -10%; TDP1 cell noCPT: -28%

What do the screens show for `Cc1ccc(COC(=O)c2cc([N+](=O)[O-])ccc2N2CCOCC2)cc1`?
ELG1 DNA repair: -3%

How did COc1ccccc1NC1=C(Cl)C(=O)OC1OC(=O)c1ccco1 (stereo unspecified) do in these assays?
HT1080 IDH1KD tx: inconclusive; HT1080-NT tox: 21µM*; DT40 TDP1 CPT: 23µM*; TDP1 cell noCPT: 21µM*; IL-1B inflam inh: -25; ELG1 DNA repair: -5%

Source: PubChem
